From PubChem BioAssay (NCI) come the findings set out here.

This is part of a sample that, as a whole, favours compounds with a hit. Of some 83,000 tested, about 20% had one in any assay.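 Cells were grown in 96-well plates and exposed to the test compound at a single concentration for 48 hours; results are reported as percent growth, with values below 10 considered active.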 A number with no mark means an inactive call. Calls of active or inactive are those of the source.

The subject of this experiment is RXF 393 renal. Kind of experiment: NCI-60 one-dose screen, 48 h (100 = growth as untreated, 0 = no growth, -100 = all killed). Conditions: 10 µM unless noted.
On to `COc1cc2c(=O)n(C3CCCCCCC3)c3c4cc[nH]c4ncc3c2cc1OC`, for which the growth was 19.1%.
Take `C1CCC([PH+](C2CCCCC2)C2CCCCC2[PH+](C2CCCCC2)C2CCCCC2)CC1.[Au].[CH-]1CCCCC1CC1CCCC[N-]1` (stereo unspecified): the growth is -92.7% (active).
As for `CCCCN1CCCC[C@@H]1C(=O)N[C@H](C(=O)N(C)[C@H](C[C@@H](OC(C)=O)c1nc(C(=O)NC2CCC(C(=O)OC)CC2)cs1)C(C)C)C(C)C` (stereo partly specified), the growth is 18.3%.
The figure for `CS(=O)(=O)CCN1CC2CCCC(C2)C1` is 107%; for `COC(=O)[C@@H](C)C[C@H](Cc1ccccc1)NC(=O)c1nc([C@@H](C[C@H](C(C)C)N(C)C(=O)[C@@H](NC(=O)[C@H]2CCCCN2C)C(C)C)OC(C)=O)sc1C(C)C` it is 23.7%.
Next, `C=CC[Se]C(=O)c1ccccc1OC(C)=O`: -21% (active); `CC(C)[C@@H]1NC(=O)[C@]2(C)CSC(=N2)c2csc(n2)CNC(=O)C[C@@H](/C=C/CCS)OC1=O`: -57.7% (active).
The figure for `Clc1cccc(Cl)c1Cl` is 122%; for `O=C(CC1(O)C(=O)Nc2ccc(Cl)cc21)c1ccc(C(=O)NCC2CCC3(CC2)OOC2(CCCCC2)OO3)cc1` (stereo unspecified) it is 18.5%; for `COc1ccc(C(O)(C(=O)O)c2ccc(OC)cc2)cc1` it is 109%.
With `CCn1c2ccccc2c2cc(C(=O)c3ccc(C)c4ccccc34)ccc21`, the growth is 15%.
Next, `COC(=O)[C@]12CCC(C)(C)C[C@H]1[C@H]1C(=O)C[C@@H]3[C@@]4(C)C[C@@]5(CC(C)(C)[C@@H]4CC[C@@]3(C)[C@]1(C)CC2)OO[C@@](C)(C(F)(F)F)O5`: 95.3%; `CC[C@]12C=CCN3CC[C@@]4(c5ccc(OC)cc5N(C)[C@H]4[C@@](O)(C(=O)OC)[C@@H]1OC(=O)CCCC[P+](c1ccccc1)(c1ccccc1)c1ccccc1)[C@@H]32`: -13.3% (active).
In the case of `CCCCCCCCOC(=O)CCN1CC1`, the growth is 107%.
The figure for `CC1[C@H](C)OC(=O)CC(O)CC(O)CC(O)CCC(O)C(O)C[C@]2(O)CC(O)C(C(=O)O)C(CC(OC3O[C@H](C)[C@@H](O)[C@H](N)[C@@H]3O)/C=C/C=C/C=C/C=C/CC/C=C/C=C/[C@H](C)[C@H]1O)O2` (stereo partly specified) is 107%.
Take `c1cc2c(c3c1CCNC3)OCO2`: the growth was 104%.
The figure for `Cc1ccc(N2COOC3(OOC2)C2CC4CC(C2)CC3C4)cc1` is 115%.
The figure for `O=C(CC1(O)C(=O)N(Cc2ccccc2)c2ccc(Br)cc21)c1ccc(C(=O)NCC2CCC3(CC2)OOC2(CCCCC2)OO3)cc1` (stereo unspecified) is -76.5% (active); for `C[C@@H]1C[C@@]2(C)[C@@H](CC[C@@H]3[C@@H]2CC[C@]2(C)C(=O)CC[C@@H]32)CC1=O` it is 49.7%.
`CCN(CC)c1ccc2c(c1)OC(N)=C(C#N)C2c1cc(OC)c2c(c1)OCO2` (stereo unspecified): the growth is 30.9%.
Next, `O=P(Oc1ccc(Cl)cc1)(N1CC1)N1CC1`: 73.9%; `O=[N+]([O-])c1cc(I)cc([N+](=O)[O-])c1`: 111%; `CC(=O)O[C@H](C[C@H](C(C)C)N(C)C(=O)[C@@H](NC(=O)[C@H]1CCCCN1C)C(C)(C)C)c1nc(C(=O)N[C@@H](Cc2ccccc2)C[C@H](C)C(=O)O)cs1`: 39.5%.
On to `CC[C@H](C)[C@H](NC(=O)[C@H]1CCCCN1C)C(=O)N(C)[C@H](C[C@@H](O)c1nc(C(=O)N[C@@H](Cc2ccccc2)C[C@H](C)C(=O)O)cs1)C(C)C`, for which the growth is 96.9%.
Regarding `CN1CCC(O)(c2ccc(F)cc2)C(C(=O)c2ccc(F)cc2)C1` (stereo unspecified), the growth was 103%.
On to `O=C1NC(=O)C(=Cc2cccn2CCCCCn2c3ccccc3c(=O)c3ccccc32)C(=O)N1`, for which the growth was 110%.
The figure for `COC(=O)[C@@H](C[C@H](Cc1ccccc1)NC(=O)c1csc([C@@H](C[C@H](C(C)C)N(C)C(=O)[C@@H](NC(=O)[C@H]2CCCCN2C)C(C)C)OC(C)=O)n1)NC(=O)OCc1ccccc1` is 39.8% [9.5 µM]; for `CN(C)CCCOc1ccc2c(c1)c(C(=O)C(=O)NCCO)cn2Cc1ccccc1` it is 89.1%; for `COc1cc(C=Nc2cc(Cl)cc(Cl)c2)ccc1N(CCCl)CCCl` it is 82%.
Next, `CCOC(=O)N[C@H]1CCc2c(Br)c(OC)c(OC)c(OC)c2-c2ccc(SC)c(=O)cc21`: 12.8%.
The figure for `C/C(CC(C)(C)N1CC1)=N\NC(=O)Nc1cccc2ccccc12` is 39.2%.
